Measured values reported in PubChem BioAssay AID588726 (The Scripps Research Institute Molecular Screening Center, 2011).
Out of some 360,000 compounds screened, about 8,200 (2.3%) were called active. This is one part of a sample in which actives are shown more often than they occur. Unmarked numbers belong to inactive results. Rule as the data show it: active = inhibition above about 27%; inactive = the rest.

target: Fructose-bisphosphate aldolase (Mycobacterium tuberculosis (strain ATCC 25618 / H37Rv)) (UniProt P9WQA3); test: Mtb FBA enzyme inhibitors, primary screen, biochemical, fluorescence, strain H37Rv (AID 588726);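 also: 0% = vehicle and 100% = reference inhibitor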; details: purified M. tuberculosis FBA, fluorescence read-out, at 1 µM, stronger effect = higher value
Sequence (P9WQA3 whole entry, looked up): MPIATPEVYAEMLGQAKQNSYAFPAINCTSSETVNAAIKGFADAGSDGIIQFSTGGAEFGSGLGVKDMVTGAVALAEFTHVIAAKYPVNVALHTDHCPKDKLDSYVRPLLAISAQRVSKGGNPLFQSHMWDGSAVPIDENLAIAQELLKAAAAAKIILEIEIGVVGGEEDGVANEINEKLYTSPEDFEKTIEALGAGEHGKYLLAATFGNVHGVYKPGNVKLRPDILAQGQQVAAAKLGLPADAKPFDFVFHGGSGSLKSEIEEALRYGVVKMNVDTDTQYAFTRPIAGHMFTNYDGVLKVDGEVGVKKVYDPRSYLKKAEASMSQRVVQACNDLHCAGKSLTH

| SMILES | inhibition |
| --- | --- |
| CN(CCc1ccccn1)C(=O)c1ccc(OC2CCN(Cc3ccccn3)CC2)cc1 | 3.08% |
| CCc1ccc(Oc2coc3cc(OC(=O)c4cc5ccccc5oc4=O)ccc3c2=O)cc1 | 13.1% |
| CC(=O)Nc1ccc(Oc2ccc3c(c2)C(=O)NC3=O)cc1 | 2.21% |
| CCOCCCNc1c(CC)c(C)c(C#N)c2nc3ccccc3n12 | 4.3% |
| Cc1cc(=O)oc2c(C(=O)c3ccccc3)c(OCC(N)=O)ccc12 | 0.48% |
| CCOC(=O)Cc1c(C)nc2c(C#N)c(C)nn2c1C | 46.4% (active) |
| COc1cc(Cn2c3ccc(NC(=O)CC(C)c4ccccc4)cc3c(=O)n2C)ccc1F (centres undefined) | 146% (active) |
| CC(=O)N1C(=O)/C(=C2\SC(=S)N(NC(=O)c3ccc(O)cc3)C2=O)c2ccccc21 | 31.8% (active) |
| CCOC(=O)C1CCN(C(=O)C2CCCN(S(=O)(=O)c3ccc(OC)c(Cl)c3)C2)CC1 (centres undefined) | 13.8% |
| COc1ccc(C(=O)OCc2cc(=O)n3ccsc3n2)cc1F | -2.01% |
| COc1ccccc1NC(=O)COC(=O)CNC(=O)C1CCCCC1 | 2.67% |
| O=c1[nH]c(-c2ccccc2)c(-c2ccccc2)[nH]1 | 133% (active) |
| COc1ccc2[nH]c3nc(SCC(=O)NC4CC4)nnc3c2c1 | -8.79% |
| O=C(O)c1cccnc1Sc1ncnc2sc3c(c12)CCC3 | 53.6% (active) |
| CSc1ccc(CN2C(=O)NC3(CCCCCC3)C2=O)cc1 | 6.55% |
| CCC(C)(C(=O)NC1CCCC1)N(C(=O)CNC(C)=O)c1ccc(C)cc1 (centres undefined) | 1.41% |
| Cc1ccc(C2Nc3ccccc3C(=O)N2CCN2CCNC2=O)cc1 (centres undefined) | 95.6% (active) |
| COC(=O)C1(CCSC)NC(c2ccc(OC)cc2OC)C2C(=O)N(c3cccc(C(C)=O)c3)C(=O)C21 (centres undefined) | 1.37% |
| CC(C)OCCCNc1ncnc2c1[nH]c1ccc(F)cc12 | 31.8% (active) |
| Cc1cc(C)c2nc(-c3ccco3)cc(C(=O)O)c2c1 | 105% (active) |
| Cc1cc(-c2cccs2)nc(-n2cccc2)n1 | 2.52% |
| COc1ccc(NC(=O)CCC(=O)N2CCN(S(=O)(=O)c3ccc(C)cc3)CC2)c(OC)c1 | -0.33% |
| COc1ccc(C(=O)C2CCCN(C(=O)c3cnsn3)C2)c(C)c1 (centres undefined) | 2.56% |
| COc1ccc(-c2cc(=O)oc3cc(OCC(=O)N(C)C4CCS(=O)(=O)C4)ccc23)cc1 (centres undefined) | 3.8% |

| SMILES | inhibition |
| --- | --- |
| Cc1nc(COc2cc3oc(=O)cc(C)c3cc2Cl)cs1 | 27.6% (active) |
| N#Cc1ccc(OCc2nnc(-c3ccc([N+](=O)[O-])cc3)o2)cc1 | 0.59% |
| CCC12CN3CC(CC)(CN(C1)C31C(=O)N(C)c3ccc(C)cc31)C2=O (centres undefined) | -4.48% |
| COc1ccc(N(C(=O)c2snc(C(N)=O)c2N)C(C(=O)NC2CCCC2)c2ccc(C)o2)c(OC)c1 (centres undefined) | 2.34% |
| CCc1ccc(OCC(=O)N(Cc2ccccc2)C2CCS(=O)(=O)C2)cc1 (centres undefined) | 4.66% |
| CSc1nnc(-c2ccncc2)n1CCCN1CCCC1=O | 0.93% |
| O=c1oc2ccccc2cc1-c1cn(-c2ccccc2)c(=S)[nH]1 | 40.4% (active) |
| CCSc1nc2sc3c(c2c(=O)n1-c1ccc(C)cc1)CCN(C)C3 | 0.45% |
| O=c1onc(-c2cccs2)n1Cc1ccccc1 | 1.37% |
| Cc1nc2nc(C)c(NS(=O)(=O)c3ccc(C(C)(C)C)cc3)c(=O)n2[nH]1 | 1.79% |
| COc1ccc(C(=O)N(CCN2CCOCC2)CC(=O)NC2CCCC2)cc1OC | -0.65% |
| Cn1c(CCc2ccccc2)nnc1SCC(N)=O | -0.79% |
| CCOC(=O)N1CCC(c2cc(=O)n(-c3ccccc3)[nH]2)CC1 | 2.04% |
| CC(=O)Nc1ccc(S(=O)(=O)Nc2cc(C)cn(Cc3ccc(C)cc3)c2=O)cc1 | -0.45% |
| Cc1csc2nc(O)c(C(=O)NCCN3CCOCC3)c(=O)n12 | 0.68% |
| Cc1cc(OCC(=O)Nc2nccs2)c2c(C)c(C)c(=O)oc2c1 | 5.31% |
| CCCOc1ccc(-c2c(C(=O)N/N=C/c3ccco3)nnn2-c2nonc2N)cc1 | 4.8% |
| CC1(C)Cc2c(sc3nc(SCC(=O)NCc4ccccc4)n(-c4ccccc4)c(=O)c23)CS1 | 1.67% |
| C=CCn1c(SCc2nnc(-c3ccccc3)o2)nnc1C(O)c1ccccc1 (centres undefined) | 1.46% |
| C=CCn1c(-c2ccc(Cl)cc2)ccc(C#N)c1=O | 1.41% |
| CS(=O)(=O)Nc1ccc(C(=O)N2CCCC2)cc1 | 4.14% |
| N#CCSc1nn(-c2ccc(F)cc2)c(=S)s1 | 2.99% |
| CCn1c(=N)c(C(=O)NCCCOC)cc2c(=O)n3cccc(C)c3nc21 | 661% [above what the read-out allows, likely interference] (active) |
| Cc1cccc(C2c3c(n(C)c(=O)n(C)c3=O)N=C3c4ccccc4C(=O)C32)c1 (centres undefined) | -1.16% |

| SMILES | inhibition |
| --- | --- |
| CC(Nc1nc(N2CCOCC2)nc2ccccc12)c1ccccc1 (centres undefined) | 50.4% (active) |
| COc1ccc(OC)c(-c2c(=O)n(OCc3ccccc3Br)c3ccccc3[n+]2[O-])c1 | -1.19% |
| Cn1c(CCNS(=O)(=O)c2ccc(F)cc2)nnc1SCc1cccnc1 | -0.16% |
| CC(C)Cn1cc(-c2cncc3nccn23)cn1 | 142% (active) |
| Cc1ccc(S(=O)(=O)c2cc3c(=O)n4cccc(C)c4nc3n(CCc3ccccc3)c2=N)cc1C | -2.09% |
| Cc1ccc(-c2nn(-c3ccccc3)cc2/C=C/C(=O)Nc2cccc(S(N)(=O)=O)c2)cc1 | 2.47% |
| Cc1ccc(-c2nc3ccccc3[nH]c2=O)cc1 | 76.5% (active) |
| Cc1cc(NC(=O)CCN2CCN(Cc3ccccc3)CC2)ccc1Br | 0.67% |
| O=C1N[C@@H](Cc2ccccc2)C(=O)N2[C@@H]3N(S(=O)(=O)c4ccc(F)cc4)c4ccccc4[C@]3(Br)C[C@@H]12 | -1.67% |
| COC(=O)c1c(C(=O)OC)c(-c2cccc(C)c2)n2c1CS(=O)C2 (centres undefined) | -0.62% |
| CCNC(=O)CN(c1ccc(C)cc1)S(=O)(=O)c1ccc(SC)cc1 | -1.29% |
| CCCN(CCC)CC(O)COc1ccccc1C(=O)Nc1ccccc1 (centres undefined) | 0.32% |
| CC(=O)NC(NC(=S)Nc1c(C)n(C)n(-c2ccccc2)c1=O)C(Cl)(Cl)Cl (centres undefined) | 4.91% |
| O=C(c1cccc(N2CCCC2=O)c1)N1CCOCC1 | -17.6% |
| O=S(=O)(c1ccc(Cl)cc1)c1nc(-c2ccccc2F)oc1NCCN1CCOCC1 | -1.99% |
| CC1CCCN(c2ccc(C(=O)NCCc3ccccc3)cn2)C1 (centres undefined) | 2.27% |
| COc1ccc(C)cc1N(CC(=O)N1CCCC1)S(=O)(=O)c1ccccc1 | -1.91% |
| CCC(=O)Nc1ccccc1C(=O)N1CCN(Cc2ccccc2)CC1 | 1.09% |
| N#Cc1ccccc1NC(=O)c1cccc(COc2ccc(Cl)cc2Cl)c1 | -1.7% |
| COc1cc(CO)ccc1OCC(=O)Nc1cccc2ccccc12 | -1.87% |
| CCC(=O)c1ccc(OC(=O)/C=C/c2cc(OC)c(OC)c(OC)c2)cc1 | 4.81% |
| Cc1ccc(S(=O)(=O)N(C)c2nc3ccccc3n3c(C(C)C)nnc23)cc1 | -0.15% |
| CC(C)N(C(=O)CSc1nc(COc2ccccc2)nc2ccccc12)C(C)C | -0.47% |
| Cc1ccc(-n2cc(CN(C)Cc3nccn3C)c(-c3cccc(C)c3)n2)cc1 | -2.31% |

| SMILES | inhibition |
| --- | --- |
| COc1nc(N=C(N)N)nc2c(C)cccc12 | 32.9% (active) |
| CCN(CC(=O)NCc1cccs1)c1nnnn1-c1ccccc1 | -0.27% |
| N#CC(C#N)=CN=c1ccn(Cc2ccc(Cl)cc2Cl)cc1 | -0.58% |
| CN(CC(=O)Nc1ccccc1C(F)(F)F)C(=O)Cc1ccccc1F | -1.8% |
| CCOc1ccc(C(=O)NC(=S)Nc2ccc(N3CCOCC3)c(Cl)c2)cc1[N+](=O)[O-] | 11% |
| O=C1CCCN1CCCNC(=S)Nc1ccc(F)c(Cl)c1 | -1.02% |
| Cc1ncoc1C(=O)N1CCCC(C(=O)c2ccc3c4c(cccc24)CC3)C1 (centres undefined) | 17.8% |
| Clc1ccc(C=NC23CN4CN(CN(C4)C2)C3)cc1 | 1.62% |
| C/C(N)=C(/C#N)C(=O)COC(=O)c1cc(-c2ccc(C)cc2)nc2ccccc12 | 0.39% |
| COc1cc(OC)cc(-c2c(-c3cccs3)c3cc(-c4ccc(OC)nc4)ccc3n2C)c1 | 1.28% |
| Cc1oc(C(N)=O)cc1COc1ccc(C(N)=O)cc1 | 3.54% |
| Cc1ccc2c(cnn2C(=O)CCC(=O)NC2CCCC2)c1 | 2.86% |
| O=c1[nH]nc(SCCS(=O)(=O)c2ccc(F)cc2)n1-c1ccccc1C(F)(F)F | 1.24% |
| O=c1cc(CN2CCN(S(=O)(=O)/C=C/c3ccccc3)CC2)c2ccc(O)cc2o1 | 137% (active) |
| CCNC(=O)CC1C(=O)N(c2ccc(F)cc2)C(=O)N1Cc1cccs1 (centres undefined) | -3.21% |
| O=C(NCc1ccccc1)c1ccc(CNc2c(N3CCCC3)c(=O)c2=O)cc1 | 4.44% |
| COc1ccc(CCNS(=O)(=O)c2ccc(F)cc2)cc1OC | 0.71% |
| COc1ccc(N2CCN(C(=O)CSc3nnc4ncccn34)CC2)cc1 | -2.52% |
| O=C(c1ccccc1[N+](=O)[O-])N1CCC2(CC1)OCCO2 | 0.71% |
| CCOC(=O)c1cc(=O)c2ccc(OCc3ccccc3)cc2o1 | 2.55% |
| CCc1nccn1CCC(=O)N1CCCC(N2CCN(c3ccccc3F)CC2)C1 (centres undefined) | -1.12% |
| Cc1cc(OC(C)C(=O)NC2CC(C)(C)NC(C)(C)C2)c2c(C)cc(=O)oc2c1 (centres undefined) | 154% (active) |
